The source made the active and inactive calls. Rule for the calls: active = hit-call score of the fitted dose curve at least 0.9, where 1 is the maximum; inactive = score below 0.9.
read-out: Peroxisomal acyl-coenzyme A oxidase 1 (ACOX1) gene, ACOX1 (gene 51); assay: LTEA_HepaRG_ACOX1: Life Technologies and Expression Analysis (LTEA) Assay for Peroxisomal acyl-coenzyme A oxidase 1 (ACOX1) gene using HepaRG (AID 2283467); settings: mRNA level, 48 h; actives raise or lower the signal
Protocol: LTEA_HepaRG is a cell based, multiplexed-readout assay that uses HepaRG, a human liver cell line, with measurements taken at 48 hours after chemical dosing on a 96-well plate.LTEA_HepaRG_ACOX1 is one of 102 assay component(s) measured in the LTEA HepaRG cell culture assay. It is a marker of Steatosis.Data from the assay component LTEA_HepaRG_ACOX1 was analyzed into 1 endpoint. This assay endpoint, LTEA_HepaRG_ACOX1, was analyzed with bidirectional fitting relative to DMSO as the negative control and baseline of activity. Using a type of inducible reporter, measures of mRNA induction for gain or loss-of-signal activity can be used to understand regulation of transcription factor activity. To generalize the intended target to other relatable targets, this assay endpoint is annotated to the oxidase intended target family, where the subfamily is steatosis.
A total of 1060 chemcials from the ToxCast library were tested in eight-point concentration-response experiments. Cell culture and cytotoxicity assays were conducted at Thermo Fisher Scientific's Custom Services facility (Madison, WI). A single lot of human HepaRG cells (Thermo Fisher Scientific, Frederick, MD) was used for the cell culture experiments. 96-well format collagen type I coated plates of human HepaRG cells were prepared using established methods. Briefly, cryopreserved HepaRG cells were thawed, plated at a density of approximately 100,000 cells/well in HepaRG Thaw, Plate, and General Purpose media (HPRG770, Thermo Fisher Scientific), and incubated for 48 hours. 0.5% DMSO was selected as vehicle control to balance the requisite need of DMSO in HepaRG cultures to maintain differentiation (for example, baseline metabolism, proportions of hepatocytes vs. cholangiocytes), while enabling further hepatic receptor pathway activation (for example, PXR and CAR) in response to chemical exposure. 48 hours after plating, the culture medium was replaced with HepaRG Serum-Free Incudtion Media. Cells were exposed to each test chemical in duplicate and maintained in CO2 incubators for another 48 hours. Chemical plates were thawed to room temperature and 200x concentrations of treatment groups were prepared. 8-point conentration-reponse curves were made with the highest exposure at 100 uM, followed by half-log dilutions, all in 0.5% DMSO. Each test plate contained variouse controls, induction positive controls (1mM phenobarbital), cytotoxicity positive controls ([…] aflatoxin B1), vehicle controls (0.5% DMSO), and total lysis controls (0.5% DMSO). Cell morphology images were taken using an Essen IncuCyte FLR automated microscope, with six 96-well plates imaged in about 24 minutes. Images were captured and exported and JPEG files. Spent culture media was transfered to black-well plates for the LDH assay, and remaining media was sorted at -80 C for later use. Cells were treated with RLT buffer and frozen until shipped for gene expression analysis. Total RNA was isolated from the cell suspension in 75 uL of Buffer RLT (Qiagen, Germantown, MD 20874) by Quintiles/Expression Analysis (Durham, NC) using a custom isolation procedure. Total RNA from each plate well was transferred to a preamplification plate. Fluidigm's 96.96 Dynamic ArrayTM (Fluidigm, Amsterdam, the Netherlands) technology was used for gene expression analyses by quantitative reverse transcription polymerase chain reaction (qRT-PCR, performed by Quintiles/Expression Analysis, Durham, NC)89. Standard TaqManTM Assays (Applied Biosystems/ThermoFisher Scientific, Foster City, CA) were used to assess the expression of 93 genes selected based on their selectivity and sensitivity to important hepatic receptors known to be modulated by environmental chemicals; importance in human hepatocyte functionality; and hepatotoxicity. […]

| SMILES | outcome | AC50 |
| --- | --- | --- |
| CCCCC(CC)CO (stereo not given) | inactive |  |
| O=C1O[C@H]([C@H](O)CO)C(O)=C1O | inactive |  |
| Cc1cc(Cc2ccc(N)c(C)c2)ccc1N | inactive |  |
| CCCCC(CC)COP(=O)(OCC(CC)CCCC)OCC(CC)CCCC (stereo not given) | inactive |  |
| C#CC(O)C(CC)CCCC (stereo not given) | inactive |  |
| CC(=O)O | inactive |  |
| CC(N)=O | inactive |  |
| CCC(C)N(C)C(=O)c1cc2ccccc2c(-c2ccccc2Cl)n1 (stereo not given) | inactive |  |
| CC(C)c1cccc(C(C)C)c1 | inactive |  |
| CC(C)c1cccc(C(C)C)c1NC(=O)NS(=O)(=O)c1cc(C(C)(C)O)co1 | inactive |  |
| COC(=O)CCCC(=O)OC | inactive |  |
| Cc1cn([C@H]2C=C[C@@H](CO)O2)c(=O)[nH]c1=O | inactive |  |
| Cc1c(C)c2c(c(C)c1O)CCC(C)(COc1ccc(CC3SC(=O)NC3=O)cc1)O2 (stereo not given) |  | 97.6 µM (active) |
| CCCCCCCC(=O)OC | inactive |  |
| C=CCc1ccc(OC)c(OC)c1 | inactive |  |
| CCCCCCC(CCCCCCCCCCC(=O)OCC(COC(C)=O)OC(C)=O)OC(C)=O (stereo not given) | inactive |  |
| CC1(C)C(=O)NC(=O)N1CO | inactive |  |
| CC(=O)S[C@H](C(=O)N[C@H]1Cc2ccccc2[C@H]2CCC[C@@H](C(=O)O)N2C1=O)C(C)C | inactive |  |
| N[C@@H](Cc1c[nH]c2ccccc12)C(=O)O | inactive |  |
| CSc1ccc(Oc2ccc(S(N)(=O)=O)cc2CN(C)C)cc1C | inactive |  |

| SMILES | outcome | AC50 |
| --- | --- | --- |
| C=CCCCCCCCCCCCC | inactive |  |
| CN(C)CCCN(C)CCCN(C)C | inactive |  |
| CC(=O)OC1CC(C)OC(C)O1 (stereo not given) | inactive |  |
| O=C(Oc1ccccc1)c1cccc(C(=O)Oc2ccccc2)c1 | inactive |  |
| Nc1nc(Cl)nc2c1ncn2[C@H]1C[C@H](O)[C@@H](CO)O1 |  | 4.13 µM (active) |
| O=C(O)CN(CC(=O)O)CC(=O)O | inactive |  |
| COc1ccc(C(=O)Nc2nc3ccccc3c(NCc3ccccc3)c2C#N)cc1 |  | 13.3 µM (active) |
| Cc1occc(=O)c1O | inactive |  |
| CC(C)COC(=O)CCCCC(=O)OCC(C)C | inactive |  |
| CCCC(=O)O | inactive |  |
| CC(=O)CC(c1ccccc1)c1c(O)c2ccccc2oc1=O (stereo not given) | inactive |  |
| CCCCC(CC)COC(=O)CCCCCCCC(=O)OCC(CC)CCCC (stereo not given) | inactive |  |
| NC(=Nc1ccccc1)Nc1ccccc1 | inactive |  |
| CCCCOC(=O)CCCCC(=O)OCCCC | inactive |  |
| S=c1[nH]c2ccccc2s1 | inactive |  |
| CC(C)(O)c1ccc(CNC(=O)c2cccnc2Oc2ccc(F)cc2)cc1 | inactive |  |
| CCCC[C@H]1CN(CC2CCOCC2)C(=O)OC12CCN(C1(C)CCN(C(=O)c3c(C)ncnc3C)CC1)CC2 | inactive |  |
| NCCOCCOCCN | inactive |  |
| O=NO | inactive |  |
| O=C(N[C@@H](c1ccccc1)[C@@H]1CCCCN1)c1cccc(C(F)(F)F)c1Cl |  | 74.2 µM (active) |

Reference: PubChem BioAssay (EPA / NIEHS)
